Shown is part of a subset that was picked to be rich in hits.
Dicer inh: inhibitors of Dicer pre-microRNA processing, primary screen, biochemical, cat-ELCCA, chemiluminescence. cat-ELCCA pre-miR-21 Dicer processing; hits give high values. z-score at 25 µM. hit rate 6% among 47,000. AID 1347074, 2019; in the data active means z-score above about 3, passing the limit was not always enough;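 further: higher signal means more uncleaved substrate so more Dicer inhibition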
Each line names hits and unclear results; the compound was inactive in the other large screens.

CCOC(=O)C1=C(C)NC2=C(C(=O)c3ccccc32)C1c1ccc(OC)cc1 (configuration not stated)	Dicer inh 3.3
C=CCNc1nc(SCc2ccc(Cl)cc2)nc2sc3c(c12)CCCC3	none
CCO/C=N\C1=C(C#N)C(c2ccc(Cl)cc2)c2ccc3ccccc3c2O1 (configuration not stated)	Dicer inh 3.9
COCCN1C(=O)CC(C(=O)OC)=C1C	none
CS(=O)c1scc(-c2cccc(C(F)(F)F)c2)c1C#N (configuration not stated)	none
COC(=O)C1(C(=O)OC)C2C3C4CC5C6C4C2C6C1C53 (configuration not stated)	Dicer inh 5.44
CCN(CC)c1ccc(Nc2nc(-c3cccnc3)cs2)cc1	none
Cc1c(C)c(C)c(S(=O)(=O)Oc2cc(Cl)cc(Cl)c2)c(C)c1C	none
CCOC(=O)c1cc2c(N)c(C(=O)OCC)sc2nc1C	none
O=C1/C(=C\c2ccccc2)N=C(c2ccccc2)N1c1ccccc1	none
O=C(CSC1=NCCc2ccccc21)c1ccc(Cl)cc1	none
O=C(NCc1cccnc1)c1nn2c(c1Br)NC(c1ccccc1)CC2C(F)(F)F (configuration not stated)	none
Cn1c(=O)c2c3nc4ccc(F)cc4cc3c(=O)n(-c3ccccc3)c2n(C)c1=O	none
CCSC1=NC(C)(C)Cc2cc(OC)c(OC)cc21	none
Cc1cc(C)c2c(=O)c(C3C4=C(CC(C)(C)CC4=O)OC4=C3C(=O)CC(C)(C)C4)coc2c1	none
O=C1CC(N2CCN(c3ccc(O)cc3)CC2)C(=O)N1c1ccccc1 (configuration not stated)	none
CCc1[nH]nc2c1C(c1ccc(Cl)cc1)C(C#N)=C(N)O2 (configuration not stated)	none
Cc1ccc2oc(-c3ccccc3Cl)c(O)c(=O)c2c1	none
CC(C)Cc1ccc(C(C)C(=O)O/N=C(\N)c2ccc(C(F)(F)F)cc2)cc1 (configuration not stated)	Dicer inh 3.2
N#CCCN(CN1C(=O)C(=O)c2cc(Br)ccc21)C1CCCCC1	none
CCCC1SC2=NC(C)=C(C(=O)OCC)C(c3ccccc3)N2C1=O (configuration not stated)	none
O=C(c1cn(CC(=O)N2CCCCC2)c2ccccc12)C1CC1	none
O=C1CC(NCCc2c[nH]c3ccccc23)C(=O)N1c1ccccc1 (configuration not stated)	none
Cn1nc(NC(=O)COCC(=O)O)c2ccccc21	none
CC1CC(C)(C)N(C(=O)CN2C(=O)CCC2=O)c2ccccc21 (configuration not stated)	none
COc1ccc(Cn2cnc3c2c(=O)n(C)c(=O)n3C)cc1	none
Cc1csc2c(SCC(=O)NNC(=O)c3ccc(Cl)cc3)ncnc12	none
O=C(CSc1ccc2ccccc2n1)Nc1nsc(-c2ccccc2)n1	none
Cc1cc(C)nc(N2CCC(NC3CC(=O)N(c4ccc(F)cc4)C3=O)CC2)n1 (configuration not stated)	none
Cn1c(-c2ccc(F)cc2)cnc1NCc1cc(Br)ccc1F	Dicer inh 3.13
O=C(CSc1nc2ccccc2nc1N1CCCC1)N1CCN(C2CCCCC2)CC1	Dicer inh 3
COc1ccc(CCN2C(=O)c3cccc4cc([N+](=O)[O-])cc(c34)C2=O)cc1OC	none
Nc1nc(-c2ccccc2O)cs1	Dicer inh 4.46
CCOC(=O)c1cnc2c(c(C)nn2C)c1Oc1ccc(F)cc1	none
O=C(NNC(=O)C(F)(F)F)c1cc2sccc2s1	none
C=CCN1C(=O)/C(=C\c2ccc(OCc3ccccc3)cc2)N=C1c1ccccc1	none
CCSC1=C(C#N)C(c2cccs2)C(C(=O)Nc2ccccc2)=C(C)N1 (configuration not stated)	none
CCSCCOC(=O)C1=C(C)NC2=C(C(=O)CC(C)(C)C2)C1c1ccccc1Br (configuration not stated)	none
O=S(=O)(Nc1ccc(Br)cc1)c1ccccc1	none
c1ccc(Nc2nc(-c3ccccc3)nc3ccccc23)cc1	none
O=C(COC(=O)c1cc2ccccc2cc1OC(=O)c1ccc(Cl)cc1)c1ccccc1	none
O=C(Cn1nnc(N2CCCCC2)n1)c1ccc(Cl)cc1	none
Cc1ccc(-n2cccc2)c([N+](=O)[O-])c1	none
O=C(Nc1ccc(N2C(=O)c3cccnc3C2=O)cc1)c1cccs1	none
Cc1cc(F)ccc1S(=O)(=O)Nc1c(C)n(C)n(-c2ccccc2)c1=O	none
Cc1oc2cc(O)cc(O)c2c(=O)c1-c1ccccc1	none
COc1ccc(-c2nc(-c3ccc(Cl)cc3)no2)cc1	Dicer inh 4.2
CC(C)(C)OC(=O)NCC(=O)NNC(=S)Nc1ccccc1	none
COc1ccc(C2Oc3ccccc3C3CC(c4ccc(C)o4)=NN32)cc1OC (configuration not stated)	none
CC(=O)OCC12COC(c3ccccc3OC(C)=O)C(C(C)=CC1C)C2C (configuration not stated)	none
O=C(CC1(O)C(=O)Nc2ccccc21)c1ccc2ccccc2c1 (configuration not stated)	Dicer inh 4.38
O=C(CSc1ccccn1)Nc1ccccc1Sc1nccc(C(F)(F)F)n1	none
CC1=C(C(=O)OC2CCCCC2)C(c2ccncc2)C2=C(CC(C)(C)CC2=O)N1 (configuration not stated)	none
Cn1c2c(c(=O)[nH]c1=O)C(c1ccc(-c3ccccc3)cc1)C1=C(N2)c2ccccc2C1=O (configuration not stated)	Dicer inh 4.59
Cc1ccc(C2Oc3ccccc3C3CC(c4ccncc4)=NN32)cc1 (configuration not stated)	none
Cc1cc(C)nc(SCC(=O)c2cccs2)n1	none
COc1ccc(C2=NN3C(C2)c2cc(Cl)ccc2OC3c2ccncc2)cc1 (configuration not stated)	Dicer inh 9.08
Cc1cc(F)ccc1S(=O)(=O)Nc1ccc2oc(=O)sc2c1	Dicer inh 7.8
COc1ccc(C2CC(=O)C3=C(C2)Nc2ccccc2NC3c2ccc(OC)cc2)cc1 (configuration not stated)	Dicer inh 4.53
CCOC(=O)/C(C#N)=C1\CCc2ccccc21	none
OCCNc1ncnc2c1oc1ccccc12	none
COc1nc(-c2ccc(C)cc2)ccc1-c1noc(-c2cccnc2)n1	Dicer inh 3.5
O=C(/C=C/OC(=O)c1ccc(Cl)cc1)c1ccc(Cl)cc1	none
COc1ccc(Br)c(C(=O)/C(C#N)=C/c2ccc(N(C)C)cc2)c1	Dicer inh 6.2
CC(C)(C)c1cc2nc(C(F)(F)F)cc(N/N=C/c3ccccc3)n2n1	none
O=C1C(Oc2ccccc2)C(c2ccc3c(c2)OCO3)N1CCc1ccc(Cl)cc1 (configuration not stated)	none
COc1ccc(OCC(=O)N2CCc3ccccc32)cc1	none
Fc1ccc(-c2nnc3ccc4ccccc4n23)cc1	none
COc1ccccc1-c1nc(SCC(=O)c2ccccc2)n[nH]1	none
Cc1c(C)c(C)c(CSC2=NCCC2)c(C)c1C	none
CCCCc1c(C)c(C#N)c2nc3ccccc3n2c1-n1ccnc1C	Dicer inh 8.35
COC(=O)c1ccc(C2C3=C(CCCC3=O)NC3=C2C(=O)c2ccccc23)cc1 (configuration not stated)	none
O=C(c1ccc(Cl)cc1)N1CCSC1=S	none
COc1ccc(-c2c(-c3ccc(OC)c(OC)c3)c(C)n(C)c2C)cc1OC	none
O=[N+]([O-])c1ccc(C2N(Cc3ccccc3)CCC3CCCCN32)cc1 (configuration not stated)	none
CCc1cccc(CC)c1NC(=S)NCCCC(=O)O	none
Cc1nc(SCC(=O)c2ccc(Cl)cc2)n[nH]1	none
CN1C(=O)c2cccc3c(S(=O)(=O)Nc4ccc(C(=O)O)cc4)ccc1c23	none
NC(=O)CSc1nc2c(c(C(F)(F)F)n1)CCc1ccccc1-2	none
CCOC(=O)c1c(SC)nc2c(Cl)cccc2c1Sc1cccs1	none
COc1ccc(NC(=O)Nc2cccc(NC(=O)Nc3ccc(OC)cc3)c2F)cc1	none
